# Results filed as inconclusive are left out. Where a call stands in place of a potency, no number is given. Unmarked numbers belong to inactive results. The source made the active and inactive calls. Calls follow the shape of the full dose curve.
# Assay: qHTS assay to identify small molecule agonists of H2AX - cell viability counter screen (AID 1224847); also: nearly all actives have a fitted effect of over 30% in size; as to activity change, negative = cytotoxicity: top concentration of the series differs between compounds
# Conditions: CHO-K1 viability, CellTiter-Glo luminescence, 3 h; series mostly up to 154 µM; activity change, negative = cytotoxicity: at the top concentration
# From the text: National Center for Advancing Translational Sciences [NCATS]
# NIH Chemical Genomics Center [NCGC]
# U.S. Environmental Protection Agency [EPA]
# National Institutes of Environmental Health Sciences [NIEHS]
# National Toxicology Program [NTP]
# U.S. Food and Drug Administration [FDA]
# HTRF phospho-H2AX (Ser139) assay (Cisbio Bioassays, US) enables the quantitative detection of the histone variant H2AX when phosphorylated on serine 139. When double-stranded DNA breaks, either by ionizing radiation or endogenous physiological processes, H2AX becomes phosphorylated at Ser139. This phospho-Ser139 serves as a sensitive biomarker for the detection of such breaks, localizing the site of DNA repair. So, HTRF phospho-H2AX Ser139 is a pertinent assay to study genome stability, the cell cycle, DNA repair, and it serves as a biomarker for cancer, and to understand aging. Wild type CHO-K1 cells were used to identify the inducers of Phospho-H2AX Ser 139 from the Tox21 compound collections. Also cytotoxicity of the Tox21 10K compound library against the CHO-K1 cell line was tested by measuring the cell viability using CellTiter-Glo assay (Promega, Madison, WI).
# Tox21 Assay Protocol Summary:
# The CHO-K1 cells suspended in culture medium containing 10% FBS were dispensed at 1000 cells/ 3 ul/well in 1536-well white wall/solid bottom plates (Greiner Bio-One North America, NC) using a Multidrop Combi (Thermo Fisher Scientific Inc., Waltham, MA). After the assay plates were incubated at 37C overnight, 23 nl of compounds at 15 concentrations (from 5-48 columns) or positive control (from 1 to 4 columns) were transferred to the assay plates using a Pintool station (Wako, San Diego, CA) into each well resulting in a final DMSO concentration of 0.76%. After 3hr incubation at 37C, 3 uL/well CellTiter-Glo luminescent cell viability reagent (Promega Corporation, Madison, WI) was added using a Flying Reagent Dispenser (FRD) (Aurora Discovery, CA). After incubation at room temperature for 30 min, the luminescence intensity was read using a ViewLux plate reader (PerkinElmer, Waltham, MA).
# Potency is read from the fitted curve at half-maximal effect.
Compound,"activity change, negative = cytotoxicity",Potency
CCC(C)(CC)c1cc(NC(=O)c2c(OC)cccc2OC)on1,0.0992%,–
CCOC(=O)c1ccccc1C(=O)OCC,–,inactive
O=C(NC(=O)c1c(F)cccc1F)Nc1cc(Cl)c(OC(F)(F)C(F)C(F)(F)F)cc1Cl (stereo not given),–,inactive
CC(C#N)CCC#N (stereo not given),–,inactive
CCCCCOC(=O)c1ccccc1C(=O)OCCCCC,–,inactive
CN(C)CCO,–,inactive
CCN(CC)c1ccccc1,–,inactive
NCCc1ccc(O)cc1,–,inactive
CCC[N+](=O)[O-],–,inactive
COC(=O)c1ccccc1N,–,inactive
CN=C=S,–,inactive
C[C@]12CC[C@H]3[C@@H](CC[C@@]45O[C@@H]4C(O)=C(C#N)C[C@]35C)[C@@H]1CC[C@@H]2O,4.2% [at 70.9 µM],–
Nc1ccc(Br)cc1,–,inactive
C#CC(C)(C)NC(=O)c1cc(Cl)cc(Cl)c1,–,inactive
O=S(=O)(c1ccc(Cl)cc1)c1cc(Cl)c(Cl)cc1Cl,–,89.6 µM (active)
CCC12COCN1COC2,–,inactive
C=C(C)CCl,–,inactive
Cc1ccc(N)cc1Cl,–,inactive
c1ccc2c(c1)Oc1ccccc1O2,–,inactive
CC(C)=C[C@@H]1[C@@H](C(=O)OCc2coc(Cc3ccccc3)c2)C1(C)C,-8.85% [at 70.9 µM],–

Compound,"activity change, negative = cytotoxicity",Potency
CCC[CH2][Sn]([Cl])([Cl])[Cl],–,inactive
CC1OC(C)OC(C)O1 (stereo not given),0.495% [at 70.9 µM],–
Clc1cccc(Cl)c1Cl,–,inactive
CCCCCCCCCl,–,inactive
COC(=O)NC(=S)Nc1ccccc1NC(=S)NC(=O)OC,–,inactive
CCOP(=S)(OCC)Oc1cnc2ccccc2n1,2.47%,–
O=[N+]([O-])c1ccc([As](=O)(O)O)cc1,-0.984% [at 70.9 µM],–
c1ccc(-c2ccccc2)cc1,–,inactive
COC(=O)NS(=O)(=O)c1ccc(N)cc1,–,inactive
c1cc2c3c(cccc3c1)CC2,–,inactive
CC(C)NC(=O)N1CC(=O)N(c2cc(Cl)cc(Cl)c2)C1=O,–,inactive
Nc1ccc(Oc2ccc(N)cc2)cc1,–,inactive
COP(N)(=O)SC (stereo not given),–,inactive
CC(C)(C)OOC(C)(C)C,–,inactive
Nc1ccccc1C(=O)O,–,inactive
Cc1ccc(N)cc1N,–,inactive
Nc1c(Cl)c(Cl)nc(C(=O)O)c1Cl,–,inactive
O=[N+]([O-])c1ccccc1,–,inactive
CC(NC(C)(C)C)C(=O)c1cccc(Cl)c1 (stereo not given),–,inactive
O=c1[nH]c2ccccc2c(=O)o1,–,inactive

# From PubChem BioAssay (Tox21)
